39 compounds from PubChem BioAssay (Tox21) can be followed below.

Each structure is given as a SMILES string. Inconclusive results are not listed. Activity calls are given as the source filed them. The call rests on the fitted dose curve; in most records, active means well fitted curve in the direction sought with a large enough effect in the repeat runs; inconclusive means weak or mixed curves; inactive means no such curve, though single readings can be large; an effect the other way counts as inactive or inconclusive.
On the % scale 0 is the no-effect control and ±100 the full control effect.

The first test is described as follows: qHTS RealTime-Glo MT Cell Viability Assay in HepG2 cells - 8 hour (AID 1224873). Further: nearly all actives have a fitted effect of over 55% in size. Particulars: RealTime-Glo luminescence; series mostly up to 76.8 µM. In a few lines:
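HepG2 cells (600/well) mixed with RealTime-Glo MT reagent, settled 5 h at 37 C/5% CO2 before compound addition. Nonlytic NanoLuc luminescence from viable-cell prosubstrate reduction read repeatedly during 40 h treatment at 37 C.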
On the technique in general: Quantitative high-throughput screening tests each substance at several concentrations.
For the compound `O=c1oc2c(O)c(O)cc3c(=O)oc4c(O)c(O)cc1c4c23`, the viability change, negative = cytotoxic is 0.835% [at 15.8 µM] (inactive).
For the compound `Cc1nnc(SCC2=C(C(=O)O)N3C(=O)[C@@H](NC(=O)Cn4cnnn4)[C@H]3SC2)s1`, the result was inactive.
Still for that read-out and setting: then `Cc1cc(S(=O)(=O)O)c(N)cc1Cl`, with “inactive”; and `COc1cc(C)ccc1C(C)C`, with “inactive”; and `Cc1ccsc1C(=CCCN1CCC[C@@H](C(=O)O)C1)c1sccc1C`, with “inactive”.
Same read-out and setting: then `C=CC1CO1` (stereo not drawn), with “inactive”; and `CNCCC(Oc1ccccc1OC)c1ccccc1` (stereo not drawn), with “inactive”; and `FC(F)(F)C(F)(F)C(F)(F)C(F)(F)C(F)(F)C(F)(F)C(F)(F)C(F)(F)Br`, with “inactive”.
Consider `CCN(CC)C(=O)N(CC)CC`, for which the compound was called inactive.
Still for that read-out and setting: then `CN(CC1(C)CCCO1)S(=O)(=O)c1ccc(Cl)c(S(N)(=O)=O)c1` (stereo not drawn), with “inactive”; and `O=CCCc1ccccc1`, with “inactive”.
On the same count and under the same terms, then `CN1C(=O)CC(c2ccccc2)C1=O` (stereo not drawn), with “inactive”; and `CCCN(CCC)C(=O)C(CCC(=O)O)NC(=O)c1ccccc1` (stereo not drawn), with “inactive”; and `CC(=O)Nc1ccc(C)c(Cl)c1`, with “inactive”.
On the same count and under the same terms, under `CCCCN1C[C@H](O)[C@@H](O)[C@H](O)[C@H]1CO` stands “inactive”.
On to `Cc1cccc(C)c1NC(=O)CN1CCCCCC1`, for which the call was inactive.
For `CO[C@@]1(NC(=O)CSCC#N)C(=O)N2C(C(=O)O)=C(CSc3nnnn3C)CS[C@@H]21`, the compound was called inactive.
On the same count and under the same terms, under `FC(F)(F)C(Cl)(Cl)Cl` stands “inactive”.
The same measure, in the same setting: under `CCC(=O)Nc1ccc(O)cc1` stands “inactive”; under `N#Cc1ccc(C(c2ccc(C#N)cc2)n2cncn2)cc1`, “inactive”.
The same measure, in the same setting: then `CCOc1ccc2nc(N)sc2c1`, with “inactive”.
Regarding `Cc1ccc([N+](=O)[O-])cc1Cl`, the result was inactive.
On the same count and under the same terms, under `CCCCCCC` stands “inactive”; under `CCc1cc(Cl)c(OC)c(C(=O)NC[C@@H]2CCCN2CC)c1O`, “inactive”.
The same measure, in the same setting: under `CC(C)O` stands “inactive”; under `CC(CNC1CCCCC1)OC(=O)c1ccccc1` (stereo not drawn), “inactive”.
On the same count and under the same terms, under `CC(=O)OC1C2(C)CCC(C2)C1(C)C` (stereo not drawn) stands “inactive”; under `COc1ccc(S(=O)(=O)Nc2nnc(CC(C)C)s2)cc1`, “inactive”.
`NC/C=C/C(=O)O`: the call was inactive.
Still for that read-out and setting: then `C1CSCCS1`, with “inactive”; and `C[C@]12C(=O)OC(=O)[C@H]1[C@H]1C=C[C@@H]2C1`, with “inactive”; and `OCCN(CCO)CCN(CCO)CCO`, with “inactive”.
Still for that read-out and setting: then `O=S(=O)(O)C(F)(F)F`, with “inactive”.
Still for that read-out and setting: under `CC(C)NCC(O)COc1ccc(CCOCC2CC2)cc1` (stereo not drawn) stands “inactive”.
Turning to `NC1=NCC2c3ccccc3Cc3ccccc3N12` (stereo not drawn), the outcome was inactive.
On the same count and under the same terms, under `CC(C)(CO)[C@@H](O)C(=O)NCCC(=O)O` stands “inactive”.
As to `CCCCNC(=S)NCCCC`, the compound was classed as inactive.
The same measure, in the same setting: then `CC(C)CCCCCCc1ccc(OCCOCCO)cc1`, with “inactive”.
On the same count and under the same terms, under `CC(=O)O[C@H]1CC[C@@]2(C)C(=CC[C@@H]3[C@@H]2CC[C@]2(C)C(C(C)=O)=CC[C@@H]32)C1` stands “inactive”.

The nature of the next test: qHTS RealTime-Glo MT Cell Viability Assay in HEK293 cells - 40 hour (AID 1224874). Further: nearly all actives have a fitted effect of over 50% in size. As to conditions: RealTime-Glo luminescence; max response: stronger effect = lower value. In short, it runs like this: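 qHTS format; HEK293 cells with NanoLuc/prosubstrate reagent, 37 C/5% CO2 for 5 h pre-dosing; compounds 23 nL in DMSO; luminescence at each time point reflects viable cells.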
`O=c1oc2c(O)c(O)cc3c(=O)oc4c(O)c(O)cc1c4c23`: the max response is -22.4% (inactive).
Still for that read-out and setting: under `Cc1nnc(SCC2=C(C(=O)O)N3C(=O)[C@@H](NC(=O)Cn4cnnn4)[C@H]3SC2)s1` stands 6.83% (inactive).
On the same count and under the same terms, then `Cc1cc(S(=O)(=O)O)c(N)cc1Cl`, with -1.1% (inactive); and `COc1cc(C)ccc1C(C)C`, with 3.29% (inactive); and `Cc1ccsc1C(=CCCN1CCC[C@@H](C(=O)O)C1)c1sccc1C`, with 2.02% (inactive).
In the case of `C=CC1CO1` (stereo not drawn), the max response was 6.13% (inactive).
Same read-out and setting: under `CNCCC(Oc1ccccc1OC)c1ccccc1` (stereo not drawn) stands -21.1% (inactive); under `FC(F)(F)C(F)(F)C(F)(F)C(F)(F)C(F)(F)C(F)(F)C(F)(F)C(F)(F)Br`, -0.235% (inactive).
Still for that read-out and setting: then `CCN(CC)C(=O)N(CC)CC`, with 4.58% (inactive).
Still for that read-out and setting: under `CN(CC1(C)CCCO1)S(=O)(=O)c1ccc(Cl)c(S(N)(=O)=O)c1` (stereo not drawn) stands 2.08% (inactive); under `O=CCCc1ccccc1`, 4.45% (inactive); under `CN1C(=O)CC(c2ccccc2)C1=O` (stereo not drawn), 11.9% (inactive).
Turning to `CCCN(CCC)C(=O)C(CCC(=O)O)NC(=O)c1ccccc1` (stereo not drawn), the max response is 3.51% (inactive).
On to `CC(=O)Nc1ccc(C)c(Cl)c1`, for which the max response is -13.2% (inactive).
The same measure, in the same setting: under `CCCCN1C[C@H](O)[C@@H](O)[C@H](O)[C@H]1CO` stands 5.15% (inactive).
On to `Cc1cccc(C)c1NC(=O)CN1CCCCCC1`, for which the max response was 5.59% (inactive).
Same read-out and setting: under `CO[C@@]1(NC(=O)CSCC#N)C(=O)N2C(C(=O)O)=C(CSc3nnnn3C)CS[C@@H]21` stands 7.28% (inactive).
Same read-out and setting: then `FC(F)(F)C(Cl)(Cl)Cl`, with 6.41% (inactive); and `CCC(=O)Nc1ccc(O)cc1`, with 2.18% (inactive).
As for `N#Cc1ccc(C(c2ccc(C#N)cc2)n2cncn2)cc1`, the max response is -0.518% (inactive).
The same measure, in the same setting: under `CCOc1ccc2nc(N)sc2c1` stands -4.71% (inactive).
Still for that read-out and setting: under `Cc1ccc([N+](=O)[O-])cc1Cl` stands 0.878% (inactive).
Still for that read-out and setting: under `CCCCCCC` stands -15.1% (inactive); under `CCc1cc(Cl)c(OC)c(C(=O)NC[C@@H]2CCCN2CC)c1O`, -13.1% (inactive).
For the compound `CC(C)O`, the max response was -1.12% (inactive).
For `CC(CNC1CCCCC1)OC(=O)c1ccccc1` (stereo not drawn), the max response is -9.26% (inactive).
The same measure, in the same setting: under `CC(=O)OC1C2(C)CCC(C2)C1(C)C` (stereo not drawn) stands -0.0469% (inactive); under `COc1ccc(S(=O)(=O)Nc2nnc(CC(C)C)s2)cc1`, 6.93% (inactive).
Same read-out and setting: then `NC/C=C/C(=O)O`, with 2.11% (inactive).
Still for that read-out and setting: under `C1CSCCS1` stands -4.02% (inactive).
For the compound `C[C@]12C(=O)OC(=O)[C@H]1[C@H]1C=C[C@@H]2C1`, the max response was 10.7% (inactive).
On the same count and under the same terms, under `OCCN(CCO)CCN(CCO)CCO` stands -1.3% (inactive); under `O=S(=O)(O)C(F)(F)F`, 7.92% (inactive).
As to `CC(C)NCC(O)COc1ccc(CCOCC2CC2)cc1` (stereo not drawn), the max response was -6.16% (inactive).
On the same count and under the same terms, under `NC1=NCC2c3ccccc3Cc3ccccc3N12` (stereo not drawn) stands -13.1% (inactive).
The same measure, in the same setting: then `CC(C)(CO)[C@@H](O)C(=O)NCCC(=O)O`, with 4.63% (inactive); and `CCCCNC(=S)NCCCC`, with -21.7% (inactive); and `CC(C)CCCCCCc1ccc(OCCOCCO)cc1`, with 2.16% (inactive).
Still for that read-out and setting: then `CC(=O)O[C@H]1CC[C@@]2(C)C(=CC[C@@H]3[C@@H]2CC[C@]2(C)C(C(C)=O)=CC[C@@H]32)C1`, with -20.5% (inactive).
